Compound activity as filed in PubChem BioAssay.
In the library only some 1.2% were active in any assay of this set; here they are far more common.
AGP1 TOR yeast: yeast TOR pathway AGP1-GFP modulation | GFP response vs DMSO, % at 10 µM | S. cerevisiae AGP1-GFP multiplex flow cytometry, 3 h; GFP as percent of DMSO wells | 0.02% of 320,000 active;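 active = GFP response relative to DMSO above a set limit, near screen average plus 3 SD, cut at about 150% in these data; inconclusive = fewer than 70 cells counted for the yeast strain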;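 note: median GFP channel fluorescence of the gated AGP1 strain per well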
LAP4-GFP MLPCN: alters LAP4-GFP fluorescence in TOR pathway yeast screen. S. cerevisiae LAP4-GFP multiplex, flow cytometry GFP, 3 h; median GFP as percent of DMSO wells. GFP response vs DMSO, % at 10 µM. 0.34% of 320,000 active. AID 2023;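 active = GFP response vs DMSO above a set limit, about the screen mean plus 3 SD, cut at about 150% in these data; inconclusive = under 70 cell events counted for the yeast strain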
MEP2-GFP yeast: yeast TOR pathway MEP2-GFP modulation | GFP response vs DMSO, % at 10 µM | S. cerevisiae MEP2-GFP strain, flow cytometry GFP, 3 h; 100% = DMSO control level | AID 2016 | 0.51% of 330,000 active;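 active = GFP response versus DMSO above a set limit, roughly screen mean plus 3 SD, cut at about 180% in these data; inconclusive = fewer than 70 cells counted for a yeast strain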;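 note: median GFP fluorescence of the barcode-gated MEP2-GFP cells per well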
RPL19A-GFP yeast: modulators of TOR pathway RPL19A-GFP in S. cerevisiae; percent response vs DMSO, % at 10 µM; 0.3% of 330,000 active; AID 2025; S. cerevisiae RPL19A-GFP strain, flow cytometry, 3 h; stronger effect = lower value;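 active = percent response vs DMSO below 50%; inconclusive = fewer than 70 events counted for the yeast strain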;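 note: median channel GFP fluorescence of the barcoded RPL19A-GFP strain; ratio of sample median GFP to plate DMSO average so 100% = DMSO; lower means less RPL19A-GFP as with rapamycin TOR inhibition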
CIT2 TOR yeast: modulators of TOR pathway CIT2-GFP in S. cerevisiae; S. cerevisiae CIT2-GFP strain, flow cytometry, 3 h; 100 means same as DMSO wells; AID 2029; 0.065% of 320,000 active; GFP response vs DMSO, % at 10 µM;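 active = GFP response relative to DMSO above a set limit, near the screen mean plus 3 SD, cut at about 150% in these data; inconclusive = Fewer than 70 cells measured for a yeast strain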;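 note: ratio of well median GFP fluorescence to mean of DMSO wells on the plate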
Pemphigus Ab inh: inhibitors of pemphigus antibody binding to human desmoglein-3 | P32926 | DSG3-coupled beads, scFv-anti-DSG3-GFP binding, flow cytometry; stronger effect = lower value | binding (percent of control), % at 10 µM | 0.48% of 310,000 active;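 active = binding more than 3 SD below its plate's average and above zero; inconclusive = below that plate limit but binding exactly zero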;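 note: hits lower antibody fragment binding to DSG3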
Target sequence (P32926 whole entry, looked up, the tested form may be a part): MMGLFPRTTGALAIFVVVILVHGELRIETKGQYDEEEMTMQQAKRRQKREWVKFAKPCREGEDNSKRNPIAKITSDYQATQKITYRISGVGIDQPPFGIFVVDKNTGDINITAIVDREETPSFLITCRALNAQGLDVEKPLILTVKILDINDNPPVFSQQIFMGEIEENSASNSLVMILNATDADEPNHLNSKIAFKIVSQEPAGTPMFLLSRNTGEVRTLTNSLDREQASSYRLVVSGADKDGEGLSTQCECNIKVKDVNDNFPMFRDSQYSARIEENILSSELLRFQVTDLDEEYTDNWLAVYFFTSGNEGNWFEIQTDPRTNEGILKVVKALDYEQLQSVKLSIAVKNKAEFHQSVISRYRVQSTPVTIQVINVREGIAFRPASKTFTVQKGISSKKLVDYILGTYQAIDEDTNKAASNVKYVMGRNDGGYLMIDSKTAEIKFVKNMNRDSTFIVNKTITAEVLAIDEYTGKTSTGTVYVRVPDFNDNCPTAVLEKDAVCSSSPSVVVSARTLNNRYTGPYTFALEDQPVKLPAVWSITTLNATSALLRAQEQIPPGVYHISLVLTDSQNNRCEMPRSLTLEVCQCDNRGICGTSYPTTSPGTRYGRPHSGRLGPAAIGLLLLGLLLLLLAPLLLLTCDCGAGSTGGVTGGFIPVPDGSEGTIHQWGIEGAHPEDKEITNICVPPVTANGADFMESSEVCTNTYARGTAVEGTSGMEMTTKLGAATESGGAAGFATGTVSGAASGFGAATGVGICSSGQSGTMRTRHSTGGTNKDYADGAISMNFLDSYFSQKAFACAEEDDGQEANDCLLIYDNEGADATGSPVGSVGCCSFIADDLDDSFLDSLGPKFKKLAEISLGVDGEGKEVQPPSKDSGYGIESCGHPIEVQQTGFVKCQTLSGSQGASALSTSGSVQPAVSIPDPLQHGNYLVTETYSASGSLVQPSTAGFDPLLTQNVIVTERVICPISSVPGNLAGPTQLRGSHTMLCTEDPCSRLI
LAP4 cherry2: yeast LAP4-GFP modulation, second cherry pick. S. cerevisiae LAP4-GFP strain, flow cytometry GFP, 3 h. shares compounds with LAP4-GFP MLPCN. GFP response vs DMSO, % at 10 µM. 20% of 590 active;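 active = GFP signal as percent of the solvent control above about 150%, meaning raised reporter expression, limit read from the data; inconclusive = fewer than 70 cells counted in the well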;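 note: ratio of well median GFP fluorescence to plate DMSO mean so 100% = DMSO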
MEP2-GFP pick2: second confirmation of modulators of TOR reporter MEP2-GFP in yeast; shares compounds with LAP4-GFP MLPCN; S. cerevisiae MEP2-GFP strain, flow cytometry GFP, 3 h; GFP response vs DMSO, % at 10 µM; 10% of 590 active; AID 2622;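 active = GFP signal above 150% of the solvent control wells, that is a rise of more than half; inconclusive = fewer than 70 yeast cells counted in the well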;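 note: median channel GFP fluorescence of all gated yeast cells per well; ratio of median GFP to plate DMSO average so 100% = DMSO level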
RPL19A-GFP pick2: reconfirmed modulator of RPL19A-GFP TOR reporter in yeast. shares compounds with LAP4-GFP MLPCN. S. cerevisiae RPL19A-GFP strain, flow cytometry GFP, 3 h; stronger effect = lower value; 100% means same as DMSO wells. 3% of 590 active. AID 2623. GFP response vs DMSO, % at 10 µM;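 active = under 65% GFP response relative to DMSO; inconclusive = yeast strain with under 70 measured events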;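 note: median GFP channel fluorescence per well over the all cells gate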
CIT2 GFP CP2: second confirmation of modulators of TOR reporter CIT2-GFP in yeast; shares compounds with LAP4-GFP MLPCN; S. cerevisiae CIT2-GFP strain, flow cytometry GFP, 3 h; DMSO control wells read 100%; GFP response vs DMSO, % at 10 µM; 8% of 590 active; AID 2624;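 active = GFP response vs DMSO above about 150%, limit read from the data; inconclusive = fewer than 70 events counted for a yeast strain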;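 note: median green fluorescence per well over all gated yeast cells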
AGP1 GFP CP2: second confirmation of modulators of TOR reporter AGP1-GFP in yeast. shares compounds with LAP4-GFP MLPCN. S. cerevisiae AGP1-GFP strain, flow cytometry GFP, 3 h. percent response vs DMSO, % at 10 µM. 590 tested, under 10 active. AID 2643;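 active = over 150 percent of DMSO response; inconclusive = yeast strain measured with under 70 events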;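 note: median GFP channel fluorescence over all cells without mother daughter split; sample median GFP divided by mean DMSO control so 100% equals DMSO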
Yeast autofluor: counter-screen for compound autofluorescence in yeast s288c cells. shares compounds with LAP4-GFP MLPCN. S. cerevisiae s288c, 520 nm autofluorescence, flow cytometry, 3 h; stronger effect = higher value; zero means same as solvent-only cells. fluorescence change (kMESF span) at 33 µM. 610 tested, under 10 active;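 active = fluorescence span over the dose series, or activity score, above about 33, limit read from the data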
s288c autofl DR: yeast s288c autofluorescence artifact in dose response | shares compounds with LAP4-GFP MLPCN | S. cerevisiae s288c parental, compound autofluorescence, flow cytometry, 3 h | fluorescence change (span) at 33 µM | 110 tested, under 10 active | AID 488829;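 active = fluorescence change span, or the activity score built from it, above 25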
TORC1 bypass: compounds blocking wildtype yeast growth but not TORC1 bypass cells | shares compounds with LAP4-GFP MLPCN | S. cerevisiae BY4741 spot growth rating, 48-72 h; stronger effect = lower value | growth rating (0-3) at 30 µM | 120 tested, under 10 active | AID 504456;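 active = growth rating at most 1 for wild type yeast while the TORC1 bypass strain still grows fully, rated 3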
Active calls of the source: *; i = inactive; ? = inconclusive; nt = no result given.

SMILES | AGP1 TOR yeast | LAP4-GFP MLPCN | MEP2-GFP yeast | RPL19A-GFP yeast | CIT2 TOR yeast | Pemphigus Ab inh | LAP4 cherry2 | MEP2-GFP pick2 | RPL19A-GFP pick2 | CIT2 GFP CP2 | AGP1 GFP CP2 | Yeast autofluor | others
COc1ccc(OC(=O)N(C)C[C@H]2OCc3cn(nn3)CCCC(=O)N([C@H](C)CO)C[C@@H]2C)cc1 | nt | nt | nt | nt | nt | 110.3 | nt | nt | nt | nt | nt | nt
COC(=O)CCS(=O)(=O)c1nc(-c2ccccc2)cc(C(F)(F)F)n1 | 148.8 | 155.7* | 183.4* | 101.3 | 102.0 | nt | nt | nt | nt | nt | nt | 1.02 | s288c autofl DR=0.08;TORC1 bypass=3
COC(=O)CCC(=O)OC1(C)C(=O)C2=COC(c3ccc(OC)cc3)=CC2=C(Br)C1=O (configuration not stated) | 18.0 | 126.9 | 79.3 | 38.8* | 49.2 | nt | 151.3* | 129.3 | 71.9 | 108.5 | 43.1 | 2.21
Cc1ccc(CN2C(=O)[C@H]3Cc4c([nH]c5ccccc45)C(C)(C)N3C2=O)cc1 | 92.8 | 155.7* | 97.9 | 104.0 | 86.6 | 102.0 | 102.9 | 101.5 | 98.3 | 101.8 | 96.2 | nt
Cc1ccc(NC(=O)CCc2ccccc2)cc1S(=O)(=O)N1CCOCC1 | 111.5 | 151.1* | 108.9 | 88.2 | 88.1 | 110.5 | 101.2 | 99.6 | 98.9 | 101.5 | 98.6 | 0
C=CCn1c(C)c(/C=C/c2cc[n+](C)cc2)c2ccccc21 | 117.1 | 171.2* | 285.5* | 129.2 | 240.9* | 329.9 | nt | nt | nt | nt | nt | 5.14
CSc1ccc(NC(=O)NCCCN2CCC(Cc3ccccc3)CC2)cc1 | 98.3 | 106.4 | 106.4 | 102.5 | 94.2 | 105.6 | nt | nt | nt | nt | nt | nt
O=C(Nc1ccc(Cl)cc1)ON=C1CCCC1 | 48.5 | 130.4 | 100.3 | 71.5 | 88.3 | 121.2 | 199.0* | 149.8 | 84.9 | 223.9* | 67.8 | 0.81
COc1ccc(-c2nc(-c3cccs3)c(-c3cccs3)[nH]2)cc1O | 51.0 | 164.4* | 101.3 | 67.5 | 104.4 | 97.7 | 106.2 | 101.3 | 98.0 | 97.3 | 96.9 | nt
CCN1CCN(c2ccc(S(=O)(=O)N3CCCCC3)cc2NC(=O)/C=C/c2ccc(Cl)cc2)CC1 | nt | nt | nt | nt | nt | 111.1 | nt | nt | nt | nt | nt | nt
CCOc1cc(N2CCOCC2)c(OCC)cc1NC(=O)c1[nH]c(C)c(C(C)=O)c1C | 108.2 | 108.7 | 102.2 | 97.1 | 95.7 | 101.4 | nt | nt | nt | nt | nt | nt
CC(c1ccccc1)N1C(=O)/C(=C/c2ccncc2)SC1=S (configuration not stated) | 89.6 | 193.7* | 82.0 | 84.0 | 73.4 | 104.1 | 260.5* | 124.0 | 78.8 | 98.7 | 97.2 | 0.81
O=[N+]([O-])c1cc(S(=O)(=O)NCCN2CCOCC2)ccc1Cl | 100.7 | 95.9 | 107.8 | 101.2 | 105.3 | 108.7 | nt | nt | nt | nt | nt | nt
COc1ccc(OCC(=O)NNC(=S)NC(=O)C2CCCCC2)cc1 | 104.4 | 170.1* | 126.8 | 105.9 | 116.2 | nt | 240.4* | 139.8 | 112.8 | 154.9* | 105.6 | 2.43
CCC(=O)Nc1ccc(NC(=S)NC(=O)c2cc3ccccc3o2)cc1 | 92.8 | 94.5 | 100.2 | 94.3 | 94.9 | 105.8 | nt | nt | nt | nt | nt | nt
Cc1ccccc1NC(=O)CC(=O)c1ccccc1 | 94.0 | 92.0 | 107.9 | 99.5 | 100.9 | 103.4 | 104.8 | 111.5 | 101.9 | 99.5 | 99.8 | nt
O=C(COc1c(Br)cc(Br)c2cccnc12)N1CCc2ccccc2C1 | 84.9 | 156.8* | 106.3 | 97.9 | 101.8 | 97.5 | nt | nt | nt | nt | nt | 1
O=C(O)CCn1[nH]c(=O)c2ccccc2c1=O | 97.6 | 96.2 | 101.2 | 98.9 | 104.5 | 104.3 | nt | nt | nt | nt | nt | nt
Cc1c(C)c2ccc(Oc3ccc([N+](=O)[O-])cc3C(F)(F)F)c(C)c2oc1=O | 102.3 | 101.0 | 106.3 | 101.0 | 92.1 | 71.7 | 101.0 | 104.8 | 102.5 | 102.9 | 100.5 | 0.1
CCOc1ccc(NS(=O)(=O)c2ccc3[nH]c(=O)[nH]c3c2)cc1 | 95.3 | 90.0 | 102.1 | 98.3 | 94.6 | 102.0 | nt | nt | nt | nt | nt | nt
O=c1c2cc(Cl)ccc2nc(-c2ccc([N+](=O)[O-])cc2)n1O | 79.4 | 134.5 | 95.7 | 64.5 | 75.6 | 97.2 | 157.7* | 153.1* | 45.6* | 144.8 | 75.4 | 0.3
CCOC(=O)c1ccc(N=Cc2nc(-c3ccccc3)oc2OC(C)=O)cc1 | 85.0 | 207.6* | 90.5 | 91.6 | 85.3 | 102.8 | nt | nt | nt | nt | nt | 0.51
O=[N+]([O-])c1ccc(S(=O)(=O)c2cccc(C(F)(F)F)c2)nc1 | nt | nt | 101.6 | 70.1 | nt | 98.8 | nt | nt | nt | nt | nt | 0.81 | s288c autofl DR=0.73;TORC1 bypass=3
O=C1C=C(Nc2ccc(Cl)cc2)C(=O)N1c1ccc(Cl)cc1 | 96.1 | 97.9 | 99.6 | 101.2 | 100.9 | 101.6 | 96.2 | 96.1 | 98.7 | 104.3 | 97.2 | 0.2
O/C=c1\ccc2cccc3nc(C(F)(F)F)nc1c23 | 103.6 | 172.7* | 233.1* | 115.4 | 241.6* | 115.4 | nt | nt | nt | nt | nt | 8.36
O=[N+]([O-])c1ccc(-c2cn3nc(-c4ccccc4)c(-c4ccccc4)nc3n2)cc1 | 50.4 | 170.7* | 260.9* | 105.1 | 118.6 | 88.9 | nt | nt | nt | nt | nt | 3.13
Oc1c(N=NC(=S)Nc2ccccc2F)c2ccccc2n1Cc1ccccc1 | 103.4 | 107.6 | 98.3 | 100.2 | 96.3 | 98.2 | nt | nt | nt | nt | nt | nt
O=C(COc1ccc(Br)cc1CO)N1CCCc2ccccc21 | 99.7 | 94.6 | 101.8 | 98.0 | 92.0 | nt | nt | nt | nt | nt | nt | nt
